Assay outcomes deposited in PubChem BioAssay by several laboratories.
Shown are actives, neighbours in structure and some others; about 3.7% of the full set was active somewhere.
GPR7 antagonist: human neuropeptides B/W receptor 1 antagonism. P48145. GPR7-expressing cells, fluorescence antagonist assay. inhibition, % at 4.4 µM. 290,000 tested, 1.1% active. AID 1861; in the data active = inhibition above about 16%, passing the limit was not always enough;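 also: cells stimulated with the agonist NPW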
Target sequence (P48145 whole entry, looked up): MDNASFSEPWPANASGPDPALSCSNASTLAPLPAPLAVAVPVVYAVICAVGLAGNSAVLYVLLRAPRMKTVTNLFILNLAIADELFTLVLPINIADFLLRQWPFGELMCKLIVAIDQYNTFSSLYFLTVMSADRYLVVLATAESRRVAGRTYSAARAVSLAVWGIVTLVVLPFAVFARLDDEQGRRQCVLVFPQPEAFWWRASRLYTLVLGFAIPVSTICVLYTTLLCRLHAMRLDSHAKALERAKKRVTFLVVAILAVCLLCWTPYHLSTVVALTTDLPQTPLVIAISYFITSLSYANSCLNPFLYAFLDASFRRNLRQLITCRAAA
Kir21 block: blocks the mouse Kir2.1 inward-rectifier potassium channel; HEK293-Kir2.1, FluxOR thallium flux fluorescence; hits give low values; 310,000 tested, 0.85% active; P35561; B-score at 10 µM;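 active = fluorescence ratio B-score at or below minus 3 SD of library scores, with starting-brightness B-score within 2 SD, cut at about -4.2 in these data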;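 also: channel flux triggered by added potassium and thallium sulfate stimulus; B-score of peak minus minimum fluorescence over baseline after thallium stimulus; more negative B-score means stronger Kir2.1 block with less thallium influx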
CHT inh: human CHT choline transport inhibition | 310,000 tested, 0.86% active | AID 488975 | Q9GZV3 | CHT-expressing cells, membrane potential dye, choline response; hits give low values | B-score at 10 µM;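 active = B-score over 3 SD under the library average, and starting fluorescence ratio not unusually high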;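 also: choline stimulus applied at its EC90 after an EC20 pre-addition; B-score computed on integrated fluorescence ratio after choline addition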
TMEM16A act: activators or potentiators of mouse TMEM16A chloride channel; 340,000 tested, 0.3% active; B-score at 10 µM; HEK293 TMEM16A/YFP-H148Q/I152L, iodide quench fluorescence; hits give low values;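 active = fluorescence-ratio B-score plate-corrected deviation score at least 3 library SD below zero, with starting fluorescence score within 5 deviations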;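 also: channel opened by trigger with iodide after compound preincubation; score built on the fluorescence ratio of max minus min over baseline; more negative score means more quench and so TMEM16A activation or potentiation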
CHT allo act: allosterically activates the human high affinity choline transporter; Q9GZV3; CHT-expressing cells, membrane potential dye, choline EC20; hits give high values; LV-AA mutant CHT in HEK293 cells; 310,000 tested, 0.49% active; B-score at 10 µM; AID 488977;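 active = initial fluorescence not abnormally high and integrated response B-score, plate-corrected, over 3 SD above library mean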
TMEM16A inh: mouse TMEM16A channel inhibition, primary screen | Q8BHY3 | HEK293 TMEM16A/YFP iodide influx fluorescence, ionomycin | 310,000 tested, 1.2% active | AID 588511 | normalized B-score (activity score, 25-100; higher = stronger inhibition) at 10 µM;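 active = ratio plate-corrected score three or more library SD toward inhibition, starting fluorescence score within five deviations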;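 also: score derived from kinetic fluorescence span divided by baseline fluorescence per well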
CHT inh conf: confirmation of human choline transporter CHT inhibitors. shares compounds with CHT inh. CHT-expressing cells, choline membrane potential dye; LV-to-AA substituted CHT, HEK293 cells. CHT activity remaining % of control (hits give low values), % at 10 µM. 2,400 tested, 70% active. AID 493221;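 active = choline transporter activity left, mean of duplicates at 10 µM, below buffer-only control mean minus 3 SD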;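 also: depolarization triggered by choline at its EC90 following an EC20 pre-addition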
HEK293 MPD ctr: counter-screen for CHT inhibitors: effect in parental HEK293 cells | membrane potential ratio readout (active if shifted either direction beyond buffer ±3SD; no single direction) at 10 µM | membrane potential dye, choline response; active = decrease or increase beyond buffer ±3SD | 2,400 tested, 4% active | AID 493222 | shares compounds with CHT inh;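 also: parental cells lack the transporter so any hit is non-specific; ratio is peak minus trough fluorescence over baseline after EC90 choline challenge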
Of the large screens only hits and unclear results are named; the others gave an inactive call (follow-up assays come after a bar, where shown).

CCn1nc([N+](=O)[O-])c(C(C#N)c2nc3ccccc3n2C)c(Cl)c1=O (stereo not given)	none
CCCN1CCN(C(=S)Nc2ccc3nc(N4CCN(CC)CC4)cc(C)c3c2)CC1	CHT inh -9.2 | CHT inh conf 22% | HEK293 MPD ctr inactive
O=C(NNC(=S)NC(=O)C12CC3CC(CC(C3)C1)C2)c1ccncc1	CHT inh -9.6, TMEM16A inh 25 | CHT inh conf 53% | HEK293 MPD ctr inactive
Cc1ccccc1N(C)S(=O)(=O)c1ccc2[nH]cc(C(=O)NCC3CCCO3)c(=O)c2c1 (stereo not given)	CHT inh -6.96 (no result: Kir21 block) | CHT inh conf 67.8% | HEK293 MPD ctr inactive
CCOc1ccccc1C(=O)NC(C(=O)OCC(=O)Nc1nnc(-c2ccccc2)o1)C(C)C (stereo not given)	CHT inh -5.7 | CHT inh conf inactive | HEK293 MPD ctr inactive
Cc1c(C)n2c(SCC(=O)N3CCCCCC3)nnc2[nH]c1=O	none (no result: GPR7 antagonist)
CCc1ccccc1NC(=O)C1CC(c2ccc(OC)cc2)=NO1 (stereo not given)	CHT inh -6.35 | CHT inh conf 48.3% | HEK293 MPD ctr inactive
Cc1cc2nc(C)c(Cl)c(=O)n2[nH]1	CHT inh -7.42 | CHT inh conf 19.7% | HEK293 MPD ctr inactive
Cc1nnc(SCCOC(N)=O)n1C	none (no result: CHT inh, CHT allo act, TMEM16A inh)
O=C(Cn1c2ccccc2c(=O)c2ccccc21)Nc1cccc(F)c1	none
C#CCNc1c2c(nc3ncnn13)CC(C)CC2 (stereo not given)	CHT inh -5.2 | CHT inh conf 63% | HEK293 MPD ctr inactive
O=C(Nc1ccccn1)C1CCN(S(=O)(=O)c2ccc3ccccc3c2)CC1	none (no result: GPR7 antagonist, Kir21 block, CHT inh, CHT allo act, TMEM16A inh)
CC(C)C(NC(=O)c1c(F)cccc1F)C(=O)N1CCN(c2ncccn2)CC1 (stereo not given)	none (no result: GPR7 antagonist, Kir21 block, CHT inh, CHT allo act, TMEM16A inh)
Cc1cc(C)cc(NC(=O)c2ccc(Cn3nc(C)c(Cl)c3C)o2)c1	none
COC(=O)/C=C/c1ccc(OC(=O)OC)c(OC(=O)OC)c1	none
CC(CC(=O)N1CCc2ccccc21)n1cccn1 (stereo not given)	none
Cc1c(CCC(=O)NCCCn2ccnc2)c(=O)oc2c(C)c3occ(C(C)(C)C)c3cc12	CHT inh -5.46 | CHT inh conf 28.8% | HEK293 MPD ctr inactive
CCOC(=O)c1cc(COc2cc(Cl)cc(Cl)c2)on1	none (no result: TMEM16A act)
CC1(C)Cc2c(cnn2-c2cccc(F)c2)C(NC(=O)C2CCOCC2)C1 (stereo not given)	none
O=C(COC(=O)c1cc(S(=O)(=O)N2CCOCC2)ccc1Cl)NCc1ccccc1	none (no result: GPR7 antagonist, Kir21 block, CHT inh, CHT allo act, TMEM16A inh)
COc1cc(CNCc2ccccc2)c(Br)cc1OC1CCCC1	none
COC(=O)c1ccc(/C(O)=C(\C#N)c2nc3ccccc3s2)cc1	CHT inh -6.5, TMEM16A inh 25 | CHT inh conf inactive | HEK293 MPD ctr inactive
CC1=NN(c2ccc(Cl)c(C(=O)O)c2)C(=O)/C1=C\c1ccc(-c2ccc(C(=O)O)cc2)o1	none (no result: CHT inh, CHT allo act, TMEM16A inh)
COc1ccc2c(Cl)c(-c3nnc4n3CCCCC4)sc2c1	CHT inh -6.21 | CHT inh conf inactive | HEK293 MPD ctr inactive
O=C(O)Cc1ccc(NC(=O)Nc2ccc3c(c2)OCO3)cc1	none
CN(C(=O)COC(=O)C(C)(C)Oc1ccc(Cl)cc1)c1c(N)n(Cc2ccccc2)c(=O)[nH]c1=O	none (no result: GPR7 antagonist)
Cc1ccc2c(c1)/C(=N/OS(=O)(=O)c1ccccc1)CCS2	none
Cc1ccc(-c2csc(NC(=O)c3ccc(F)cc3)c2C(=O)O)cc1	CHT inh -6.4 | CHT inh conf 53% | HEK293 MPD ctr inactive
Cn1ccnc1Sc1ccc(C=O)cc1[N+](=O)[O-]	CHT inh -6.27 | CHT inh conf inactive | HEK293 MPD ctr inactive
CCN1CCN(c2cc(C)c3cc(NC(=S)N4CCC5(CC4)OCCO5)ccc3n2)CC1	CHT inh -5 | CHT inh conf 40% | HEK293 MPD ctr inactive
O=C(Nc1cccnc1)c1ccc(COc2ccccc2Cl)o1	CHT inh -7.29 | CHT inh conf 56.2% | HEK293 MPD ctr inactive
N#C/C(=C\c1ccccc1O)C(=O)Nc1ccccn1	none
CC(C)(C)NC(=O)c1ccccc1NC(=O)C1CC(=O)N(C2CCCCC2)C1 (stereo not given)	none
Cn1cc(/C=C2\SC(=O)N(c3ccccc3)C2=O)c2ccccc21	CHT inh -6.5 | CHT inh conf inactive | HEK293 MPD ctr inactive
S=C(NCC1CCCO1)Nc1cc(Cl)c(Cl)cc1Cl (stereo not given)	CHT inh -9.87 | CHT inh conf 40.8% | HEK293 MPD ctr inactive
O=C(NN(C(=O)c1ccccc1)c1ccccc1)c1ccccc1	none
CCC1CCCCN1CCCNC(=O)CN1C(=O)CSc2ccc(S(=O)(=O)N3CCOCC3)cc21 (stereo not given)	none
CC[N+]1(CC)CC2=Cc3c(ccc4ccccc34)CC2C1 (stereo not given)	CHT inh -6.41 | CHT inh conf 45.8% | HEK293 MPD ctr inactive
COCCN(C(=O)COC(=O)CCS(=O)(=O)c1ccccc1)c1c(N)n(Cc2ccccc2)c(=O)[nH]c1=O	none (no result: GPR7 antagonist)
COc1ccc(Nc2nccc(OC)c2C#N)cc1	none
Clc1ccc2c(N3CCCC3)ccnc2c1	CHT inh -8 | CHT inh conf 26% | HEK293 MPD ctr inactive
Cc1cc(O)ccc1NS(=O)(=O)c1ccc2c3c(cccc13)C(=O)N2	CHT inh -6.5 | CHT inh conf 57% | HEK293 MPD ctr inactive
Cc1onc(-c2ccccc2Cl)c1C(=O)Oc1cccc2cccnc12	CHT inh -5.5 | CHT inh conf inactive | HEK293 MPD ctr inactive
CC(C)COc1ccc(-c2nn(-c3ccccc3)cc2C(=O)Nc2nccs2)cc1	none
COc1ccc(N=N/C(=C\O)C(=O)c2cccs2)cc1	none
CC(C)Cc1nnc(NC(=O)CCC(=O)N2CCN(c3ccccc3F)CC2)s1	none
O=S(=O)(c1ccc(OC(F)(F)F)cc1)N1CCCC(N2CCOCC2)C1 (stereo not given)	none
CS(=O)(=O)/C(C#N)=C/c1cccn1S(=O)(=O)c1ccccc1	none
CCc1ccc(N(C(=O)c2csnn2)C(C(=O)NC(C)(C)CC)c2cccnc2)cc1 (stereo not given)	CHT inh -5.1 | CHT inh conf inactive | HEK293 MPD ctr inactive
Cc1ccc(NC(=O)Cc2ccccc2F)cc1S(=O)(=O)N1CCCCCC1	none (no result: GPR7 antagonist, Kir21 block, CHT inh, CHT allo act, TMEM16A inh)
